Screening data from PubChem BioAssay.
D2 PAM-1: positive allosteric modulators of human D2 dopamine receptor | AID 485347 | potentiation, % at 10 µM | HEK293 T-REx D2, calcium flux, EC20 dopamine potentiation | actives 0.34% (n = 340,000);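 active = potentiation over 3 SD above the plate norm, cut at about 30% in these data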
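Using a no-wash calcium dye in inducible, force-coupled HEK293 Trex cells expressing D2, we tracked fluorescence each second for 180 s after compound, then for 180 s after EC20 dopamine to detect augmented signalling.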
D2 ag-1: agonists of human D2 dopamine receptor (beta-arrestin); P14416; actives 0.084% (n = 360,000); DiscoveRx PathHunter D2 beta-arrestin, luminescence, 90 min; 100% = 57 uM dopamine signal; AID 624465; activation, % (concentration not given with the values); in the data active = activation above about 40%; inconclusive = between about 15% and that limit
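Agonist mode: compounds alone added to overnight-plated D2 PathHunter cells for 90 min at 37 C, with 57 uM final dopamine (EC100) defining full response. Beta-arrestin recruitment detected by chemiluminescent reagent, read after 1 h at ambient temperature.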
D2 ag-2: activates the human D2 dopamine receptor; P14416; HEK293 T-REx D2 cells, calcium flux agonist mode; activation, % at 2 µM; actives 0.53% (n = 340,000);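 active = activation over 3 SD above normal in the single-dose calcium agonist read, cut at about 30% in these data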
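In this primary screen, compounds producing a positive calcium signal within 180 s of addition to tetracycline-induced, force-coupled HEK293 Trex D2 cells are flagged; cells are dye-loaded with a no-wash calcium kit beforehand.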
D2 antagonist: antagonists of human D2 dopamine receptor; P14416; HEK293 TREx D2 cells, calcium flux, dopamine EC80; inhibition, % at 10 µM; actives 2% (n = 340,000); in the data active = inhibition above about 30%; inactive = below that, where a call was filed
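Antagonism is scored as inhibition of an EC80 dopamine-evoked calcium signal in a force-coupled, tetracycline-inducible HEK293 T-REx D2 line, with compound present 180 s before agonist.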
D2 PAM-2: human D2 receptor positive allosteric modulation | P14416 | DiscoveRx D2 beta-arrestin cells, luminescence, 90 min; 100% = 57 uM dopamine signal | potentiation, % (test concentration not listed) | actives 0.23% (n = 360,000) | AID 624464; in the data active = potentiation above about 50%; inconclusive = mostly about 30% to 49%
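D2 cells co-treated with compound plus 50 nM dopamine (EC20) for 90 min at 37 deg C to detect potentiation. Beta-arrestin recruitment was read as enzyme-fragment luminescence after 1 h at ambient temperature. Full response was set by 57 uM dopamine.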
D3 ag: activates human D3 dopamine receptor beta-arrestin recruitment | shares compounds with D2 ag-2 | DiscoveRx D3 beta-arrestin cells, luminescence, 90 min | Potency, µM (highest dose often 76.9 µM), usual class: activators | actives 4% (n = 2,300); note: nearly all actives have a fitted effect of over 70% in size
Target sequence (P35462 whole entry, looked up): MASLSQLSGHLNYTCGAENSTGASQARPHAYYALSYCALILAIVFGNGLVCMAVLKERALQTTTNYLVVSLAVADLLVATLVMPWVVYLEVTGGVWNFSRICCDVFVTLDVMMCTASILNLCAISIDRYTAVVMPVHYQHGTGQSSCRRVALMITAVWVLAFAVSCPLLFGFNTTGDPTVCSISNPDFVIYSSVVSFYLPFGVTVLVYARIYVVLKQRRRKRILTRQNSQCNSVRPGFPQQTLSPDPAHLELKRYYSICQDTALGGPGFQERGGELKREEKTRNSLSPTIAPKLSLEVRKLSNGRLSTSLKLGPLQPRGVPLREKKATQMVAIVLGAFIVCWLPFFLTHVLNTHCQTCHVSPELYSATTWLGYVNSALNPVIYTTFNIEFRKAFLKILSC
D2 ag-3: counter-screen for D3 agonists: human D2 dopamine receptor agonism; Potency, µM (series often up to 76.9 µM), hits mostly activators; shares compounds with D2 ag-2; DiscoveRx PathHunter D2 beta-arrestin, luminescence, 90 min; response scale: percent relative to full dopamine signal; AID 720507; actives 5.9% (n = 2,300); note: nearly all actives have a fitted effect of over 70% in size
Numbers stand for hits. A selection: hits, their analogues and other compounds. The true share with any hit is near 2.4%. Unless noted, calls come from the whole dose curve; as a rule, active = well fitted activation curve with a large enough effect; inconclusive = small, poorly fitted or top-dose-only effect; inactive = flat fitted curve, though single readings scatter.

`CCOc1ccc(-n2c(=S)sc3c(=O)[nH]c(SCC(=O)NCc4ccco4)nc32)cc1` gave D2 PAM-1 inactive, D2 ag-1 inactive, D2 ag-2 inactive, D2 antagonist 45, D2 PAM-2 inactive, D3 ag inactive and D2 ag-3 inactive.
For O=C(NCc1ccccc1)c1ccc2c(c1)sc1nc(-c3ccc(F)cc3)cn12 the results were D2 PAM-1 inactive and D2 ag-2 inactive.
Screening CCc1ccc(-c2nn(Cc3ccccc3)cc2C(=O)NCC2CCCO2)cc1 (stereo not given) returned D2 ag-1 inactive and D2 PAM-2 inactive.
For CC(=O)NCC1CCCN(Cc2cn(-c3ccccc3)nc2-c2ccc3c(c2)OCO3)C1 (stereo not given) the results were D2 PAM-1 inactive, D2 ag-1 inactive, D2 ag-2 inactive, D2 antagonist inactive and D2 PAM-2 inactive.
For O=C(NCCCN1CCN(c2ccccc2F)CC1)C1CC(=O)N(C2CCCC2)C1 (stereo not given) the results were D2 PAM-1 inactive, D2 ag-1 inactive, D2 ag-2 78, D2 antagonist 84, D2 PAM-2 inactive, D3 ag inconclusive and D2 ag-3 inconclusive.
`CC1(C(=O)NS(=O)(=O)c2cccc(OC(F)F)c2)CCN1C(=O)Cc1ccsc1` (stereo not given) gave D2 ag-1 inactive and D2 PAM-2 inactive.
CN(CC(=O)NCCN1CCN(c2ccccc2)CC1)S(=O)(=O)c1ccc2c(c1)CCC(=O)N2 was read as D2 PAM-1 inactive, D2 ag-1 inactive, D2 ag-2 81.8, D2 antagonist 74.6, D2 PAM-2 inactive, D3 ag inconclusive and D2 ag-3 inconclusive.
Cc1ccccc1C(=O)Nc1nnc(-c2cccnc2)o1 was read as D2 PAM-1 inactive, D2 ag-1 inactive, D2 ag-2 inactive, D2 antagonist inactive and D2 PAM-2 inactive.
Screening Cc1ccc(N(C)C(=O)Cn2ncc3c([nH]c4ccccc43)c2=O)cc1C returned D2 PAM-1 inactive and D2 ag-2 inactive.
`CCn1c2ccc(C)cc2c2n[nH]c(=S)nc21` gave D2 PAM-1 inactive, D2 ag-1 inactive, D2 ag-2 inactive, D2 antagonist inactive, D2 PAM-2 inactive, D3 ag inactive and D2 ag-3 inactive.
`OC(c1ccccc1)c1nc(-c2cncnc2)cs1` (stereo not given) gave D2 ag-1 inactive and D2 PAM-2 inactive.
`CCC(C)(C)NC(=O)CN(C(=O)C(=O)Nc1ccc2c(c1)OCCO2)C1CC1` gave D2 PAM-1 inactive, D2 ag-1 inactive, D2 ag-2 inactive, D2 antagonist inactive and D2 PAM-2 inactive.
CC(=O)Nc1ccc(NC(=O)CN2CCN(c3ccccn3)CC2)cc1 was read as D2 PAM-1 inactive, D2 ag-1 inconclusive, D2 ag-2 82, D2 antagonist 84, D2 PAM-2 inactive, D3 ag inconclusive and D2 ag-3 inconclusive.
Screening O=C1CN(C(=O)c2ccc(S(=O)(=O)N3CCCCC3)cc2)C(c2ccc(F)cc2)c2cc(Br)ccc2N1 (stereo not given) returned D2 PAM-1 inactive and D2 ag-2 inactive.
For CCCn1c(C2CCCN2c2nc(-c3cccc(Br)c3)cs2)nc2cc(Cl)c(Cl)cc21 (stereo not given) the results were D2 PAM-1 inactive, D2 ag-1 inactive, D2 ag-2 40, D2 antagonist inactive, D2 PAM-2 inactive, D3 ag inactive and D2 ag-3 inactive.
CCOC(=O)c1sc(NC(=S)NC(=O)c2ccco2)nc1C was read as D2 PAM-1 inactive, D2 ag-1 inactive, D2 ag-2 inactive, D2 antagonist inactive and D2 PAM-2 inactive.
CCCCN(CC)CCCNC(=O)CN1C(=O)CSc2ccc(S(=O)(=O)N3CCOCC3)cc21 was read as D2 PAM-1 inactive, D2 ag-1 inactive, D2 ag-2 inactive, D2 antagonist inactive, D2 PAM-2 inactive, D3 ag inactive and D2 ag-3 inactive.
For CCCCN(C(=O)c1ccc(N2C(=O)c3ccccc3C2=O)cc1)c1c(N)n(CC(C)C)c(=O)[nH]c1=O the results were D2 PAM-1 inactive, D2 ag-1 inactive, D2 ag-2 inactive, D2 antagonist inactive, D2 PAM-2 inactive, D3 ag inactive and D2 ag-3 inactive.
`COc1ccccc1NC(=O)C(C)OC(=O)C(C)SCC(=O)Nc1ccc(C)cc1` (stereo not given) gave D2 PAM-1 inactive, D2 ag-1 inactive, D2 ag-2 inactive, D2 antagonist inactive, D2 PAM-2 inactive, D3 ag inactive and D2 ag-3 inactive.
Screening CN(CC(=O)N1CCN(Cc2ccccc2)CC1)C(=O)Cc1cccc2ccccc12 returned D2 PAM-1 inactive, D2 ag-1 inactive, D2 ag-2 37, D2 antagonist inactive, D2 PAM-2 inactive, D3 ag inactive and D2 ag-3 inactive.
For CCN(CC)C(=O)Cn1cc(C(=O)C(=O)N2CCN(Cc3ccccc3)CC2)c2ccccc21 the results were D2 PAM-1 inactive, D2 ag-1 inactive, D2 ag-2 58, D2 antagonist inactive, D2 PAM-2 inactive, D3 ag inactive and D2 ag-3 inactive.
For CCOC(=O)N1CCN(Cc2ccc3c(c2)OCO3)CC1 the results were D2 PAM-1 inactive, D2 ag-1 53, D2 ag-2 86, D2 antagonist 81, D2 PAM-2 inconclusive, D3 ag inactive and D2 ag-3 5µM.
Cc1ccc2c(c1)N(C(=O)N1CCC(C(=O)NCc3cccs3)CC1)CC(C)O2 (stereo not given) was read as D2 PAM-1 inactive and D2 ag-2 inactive.
Screening COc1ncc(C2=CC(=O)CC(C)(C)C2)cn1 returned D2 PAM-1 inactive, D2 ag-1 inactive, D2 ag-2 inactive, D2 antagonist inactive and D2 PAM-2 inactive.
COc1cc(-c2n[nH]c(=S)n2/N=C/c2cccn2C)cc(OC)c1OC was read as D2 PAM-1 inactive, D2 ag-1 inactive, D2 ag-2 inactive, D2 antagonist inactive, D2 PAM-2 inactive, D3 ag inactive and D2 ag-3 inactive.
CC(=O)Nc1ccc(-c2ccnc3c2CC(C)(C(=O)Nc2cccc(OC(F)(F)F)c2)O3)cc1 (stereo not given) was read as D2 ag-1 inactive and D2 PAM-2 inactive.
For Nc1ccc(N2CCN(CCCCN3C(=O)C4CCCN4C3=O)CC2)cc1 (stereo not given) the results were D2 PAM-1 inactive, D2 ag-1 inactive, D2 ag-2 63, D2 antagonist 42, D2 PAM-2 inactive, D3 ag inactive and D2 ag-3 inactive.
For Fc1ccccc1N1CCN(CCCNc2ccc3nncn3n2)CC1 the results were D2 PAM-1 inactive, D2 ag-1 43.3, D2 ag-2 95.3, D2 antagonist 90.0, D2 PAM-2 inactive, D3 ag inconclusive and D2 ag-3 inconclusive.
For CCOC(=O)Cn1c(=O)oc2cc(S(=O)(=O)N3CCC(C(=O)OCC)CC3)ccc21 the results were D2 PAM-1 inactive and D2 ag-2 inactive.
